How the values were obtained:
Settings in all cases: concentration: 1 μM,replicates: in singlicate; n = 1
NIM1 = tested on: T1, NIM1
T1 construct: gene MGC42105

NLK = tested on: NLK
OSR1 = tested on: T2, OSR1
T2 construct: gene OXSR1

PAK1 = tested on: PAK1
PAK2 = tested on: PAK2
PAK3 = tested on: PAK3
PAK4 = tested on: PAK4
PAK6 = tested on: PAK6
PAK7 = tested on: PAK7
PCTK1 = tested on: T3, PCTK1
T3 construct: gene CDK16

PCTK2 = tested on: T4, PCTK2
T4 construct: gene CDK17

PCTK3 = tested on: T5, PCTK3
T5 construct: gene CDK18

PDGFRA = tested on: PDGFRA
PDGFRB = tested on: PDGFRB
PDPK1 = tested on: PDPK1
PFTAIRE2 = tested on: PFTAIRE2
PFTK1 = tested on: T6, PFTK1
T6 construct: gene CDK14

PHKG1 = tested on: PHKG1
PHKG2 = tested on: PHKG2
PIK3C2B = tested on: PIK3C2B
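Further: KINOMEscan kinase panel screen.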

Structure (SMILES)	%Inh (NIM1) [%]	%Inh (NLK) [%]	%Inh (OSR1) [%]	%Inh (PAK1) [%]	%Inh (PAK2) [%]	%Inh (PAK3) [%]	%Inh (PAK4) [%]	%Inh (PAK6) [%]	%Inh (PAK7) [%]	%Inh (PCTK1) [%]	%Inh (PCTK2) [%]	%Inh (PCTK3) [%]	%Inh (PDGFRA) [%]	%Inh (PDGFRB) [%]	%Inh (PDPK1) [%]	%Inh (PFTAIRE2) [%]	%Inh (PFTK1) [%]	%Inh (PHKG1) [%]	%Inh (PHKG2) [%]	%Inh (PIK3C2B) [%]
COc1cc2nccc(Nc3ccc(Oc4ccccc4)cc3)c2cc1OC.Cl [GI261656]	5	0	0	0	0	0	0	0	3	0	0	0	77	92	0	5	9	0	6	0
c1ccc(Oc2ccc(Nc3ccnc4ccc(-c5ccccn5)cc34)cc2)cc1 [GW407034]	17	13	57	20	11	0	0	0	7	8	0	17	0	34	0	0	15	0	0	4
CS(=O)(=O)Nc1ccc(-c2ccnc3[nH]ccc23)cc1 [GSK993273]	13	30	41	26	27	51	0	11	3	15	0	0	1	61	0	16	16	2	13	0
Cc1ccc(C(=O)Nc2ccc(Oc3ccc4nc(NC(=O)C5CC5)cn4c3)c(F)c2)c(=O)n1-c1ccccc1	0	7	0	0	2	12	0	8	0	0	2	0	98.2	96.5	0	9	0	26	0	0
Cl.Cl.NC[C@H](CC1CCCCC1)NC(=O)c1ccc(-c2ccnc3[nH]ccc23)s1 [GSK1581428]	14	12	19	22	38	94.8	34	62	68	6	0	0	80	97.3	18	32	31	36	13	0
Cn1ccc2ncnc(Oc3ccc(NC(=O)Nc4cccc(C(F)(F)F)c4)c(Cl)c3)c21	0	25	0	10	17	21	15	1	1	0	0	8	98.6	100	0	3	10	0	3	0
COc1cccc(C2=C(Nc3cccc(Cl)c3)C(=O)NC2=O)c1 [SB-341556]	3	5	27	4	19	100	0	0	8	9	0	6	0	17	0	8	0	0	0	0
CC(=O)c1c(-c2ccncc2)[nH]c(-c2ccncc2)c1C [GW493036]	8	18	3	15	19	20	0	2	0	4	0	54	0	7	0	0	26	0	0	0
N#Cc1cccc(C(=O)NC2CCN(c3ccnc(Nc4ccc(F)cc4)n3)C2)c1 (stereo not shown) [GSK1379708]	16	0	6	0	4	0	0	27	0	1	0	0	0	23	13	2	11	0	0	0
CCOC(=O)N1CCC(n2cnc(-c3ccc(F)cc3)c2-c2ccnc(N)n2)CC1 [SB-219952]	31	92.7	1	3	26	9	28	6	11	0	9	32	14	23	7	25	17	0	0	56
O=C(Nc1ccc(Oc2ccc3nc(NC(=O)C4CC4)cn3n2)c(F)c1)c1cccn(-c2ccccc2)c1=O	0	0	0	0	0	0	0	0	0	0	5	5	96.3	100	0	0	0	61	0	0
NC(=O)c1ccc(-c2cc3ncnc(SCC(=O)O)c3s2)cc1	0	0	0	0	0	0	0	0	0	0	0	2	71	80	0	0	7	0	1	0
Cc1cccc(-c2nc(Nc3ccncc3)c3sccc3n2)n1 [GW869641]	35	60	24	15	30	50	23	11	2	22	0	0	36	27	7	5	0	0	5	29
CCCC(=O)Nc1n[nH]c2ncccc12 [SB-601436]	0	0	0	0	17	0	0	0	0	0	0	0	0	0	0	14	9	0	0	0
O=c1[nH]cc(-c2ccc(O)cc2)c2sc(-c3ccncc3)cc12 [GSK1033723]	4	11	3	14	5	11	0	4	5	1	12	17	0	18	0	11	18	7	22	0
Cn1ccc2ncnc(Oc3ccc(NC(=O)Nc4ccnc(C(F)(F)F)c4)c(Cl)c3)c21	0	14	0	23	13	100	7	0	0	21	0	0	97	100	0	5	0	24	8	0
Cl.c1ccc(Oc2ccc(Nc3ccnc4cc(-c5ccc(CN6CCNCC6)o5)ccc34)cc2)nc1 [GW567142]	0	15	0	7	0	0	0	0	0	1	0	2	78	98.5	0	25	11	0	0	0
COC(=O)c1cccc(NC(=O)NC2CCN(c3ccnc(Nc4cc(OC)c(OC)c(OC)c4)n3)C2)c1 (stereo not shown) [GSK1379767]	40	32	0	10	0	18	5	0	18	0	24	0	6	65	0	0	20	10	2	0
COc1cc2ncn(-c3cc(OCC4CCCCC4)c(C(N)=O)s3)c2cc1OC [GSK204559]	3	0	15	9	17	18	0	0	1	3	0	21	2	66	17	34	24	4	18	0
Cn1ccc2ncnc(Oc3ccc(NC(=O)Nc4cccc(C(F)(F)F)c4)c(F)c3)c21	0	18	0	14	12	0	6	0	0	0	17	1	99.1	100	17	0	0	18	0	0
CN1CCN(CCCNc2nccc(-c3c(-c4ccc(F)cc4)nn4cc(C(N)=O)ccc34)n2)CC1 [GW622475]	9	70	19	26	22	34	0	7	24	6	20	12	0	63	0	33	11	14	26	8

Structure (SMILES)	%Inh (NIM1) [%]	%Inh (NLK) [%]	%Inh (OSR1) [%]	%Inh (PAK1) [%]	%Inh (PAK2) [%]	%Inh (PAK3) [%]	%Inh (PAK4) [%]	%Inh (PAK6) [%]	%Inh (PAK7) [%]	%Inh (PCTK1) [%]	%Inh (PCTK2) [%]	%Inh (PCTK3) [%]	%Inh (PDGFRA) [%]	%Inh (PDGFRB) [%]	%Inh (PDPK1) [%]	%Inh (PFTAIRE2) [%]	%Inh (PFTK1) [%]	%Inh (PHKG1) [%]	%Inh (PHKG2) [%]	%Inh (PIK3C2B) [%]
COc1cccc(CNC(=O)NC2CCN(c3ccnc(Nc4cc(OC)c(OC)c(OC)c4)n3)C2)c1 (stereo not shown) [GSK1379765]	21	0	3	0	8	11	0	0	1	3	0	0	6	51	4	16	11	15	0	0
CC(C)c1nc(-c2cccc(NS(=O)(=O)c3ccccc3)c2)c(-c2ccnc(Nc3ccc4c(c3)CN(C)CC4)n2)s1 [GSK1649598]	29	98.1	14	39	25	88	0	10	3	100	100	100	91.2	100	0	85	78	0	45	20
COC(=O)Nc1nc2cc(Oc3ccc(NC(=O)Nc4cc(C(F)(F)F)ccc4Cl)cc3)ccc2[nH]1.Cl [GW697465]	26	2	10	36	29	25	0	0	2	0	11	26	86	100	0	80	39	1	0	0
COc1ccc(Nc2nccc(N3CCC(NC(=O)c4cccc(C#N)c4)C3)n2)cc1 (stereo not shown) [GSK1379730]	0	0	0	0	0	24	0	0	0	3	0	3	0	4	26	0	0	0	0	0
CCn1c(-c2nonc2N)nc2cncc(CNC3CCNCC3)c21.Cl [SB-747651]	31	18	4	0	51	45	0	2	0	8	0	0	0	4	18	14	1	25	0	0
Cc1nnc(-c2ccc3occ(-c4ccc(S(C)=O)cc4)c3n2)o1 (stereo not shown)	0	55	0	4	0	0	0	3	0	0	2	0	0	0	2	0	0	0	16	0
CC(=O)Nc1ccc(-c2cc3ncnc(SCC(=O)O)c3s2)cc1	0	0	7	0	0	0	0	0	8	28	0	24	64	88	0	4	0	21	3	6
Cn1ccc2ncnc(Oc3ccc(NC(=O)Nc4cc(C(C)(C)C)on4)c(Cl)c3)c21	0	67	20	20	23	46	8	1	0	27	8	7	98.9	100	0	9	0	3	9	7
O=C(Nc1cccc(C(F)(F)F)c1)c1cccc(Oc2ccc3nccn3n2)c1	44	0	0	0	0	20	8	1	0	21	0	0	98.5	99.9	13	0	0	33	0	99.3
COc1cc2c(Nc3ccc(NC(=O)c4ccccc4)cc3)ncnc2cc1OCCCN1CCOCC1 [GSK301329]	16	7	20	0	3	30	0	5	0	3	0	28	24	55	0	10	12	0	0	0
C[C@@H](Oc1cc(-n2cnc3ccc(-c4ccncc4)cc32)sc1C(N)=O)c1ccccc1Cl [GSK483724]	13	49	11	8	29	21	44	13	10	7	0	47	8	54	0	22	26	9	0	88
O=C(Nc1n[nH]c2cc(-c3ccco3)ccc12)C1CC1 [SB-737447]	0	4	12	0	48	0	1	0	8	36	31	28	30	59	0	0	1	0	3	6
CN(c1ccc2c(c1)nc(NCc1ccc(F)cc1)n2C)c1ccnc(Nc2ccc(CS(C)(=O)=O)cc2)n1.Cl [GW813244]	0	0	0	10	35	12	15	0	0	0	0	0	99	100	0	14	0	0	0	0
Cc1n[nH]c2cc(Nc3ccnc(Nc4cccc(CN5CCOCC5)c4)n3)ccc12 [GW682569]	22	18	0	0	0	0	2	1	20	0	12	8	75	95.4	0	7	20	0	0	0
CS(=O)c1ccc(-c2coc3ccc(-c4n[nH]c(=O)o4)cc23)cc1 (stereo not shown)	7	11	83	0	36	18	4	5	19	14	2	0	10	0	0	0	4	0	6	8
Cn1ccc2ncnc(Oc3ccc(NC(=O)Nc4cnn(C(C)(C)C)c4)c(Cl)c3)c21	0	38	6	13	34	45	5	19	0	24	5	0	99.6	100	5	0	0	0	0	27
NC(=O)Nc1sc(-c2ccc(F)cc2)cc1C(N)=O [GW789449]	14	0	16	0	4	24	11	12	1	0	100	0	5	54	13	16	0	1	0	40
Cc1ccn2nc(-c3ccc(F)cc3)c(-c3ccncc3)c2c1.Cl [GW457859]	20	79	0	0	0	0	0	0	21	0	18	7	0	33	0	7	24	0	11	0
CN1CCN(CCNc2nc3cc(Oc4ccc(NC(=O)Nc5cc(C(F)(F)F)ccc5F)cc4)ccc3[nH]2)CC1.Cl.Cl [GW768504]	0	0	0	0	30	6	10	0	0	0	0	0	84	99.6	0	37	18	0	0	14
CSc1nccc(-c2c(-c3ccc(F)cc3)ncn2CCCN2CCOCC2)n1.Cl [SB-217146]	0	0	0	3	43	0	10	0	0	0	0	0	0	12	10	0	0	11	0	0

Source: PMC5540273 (PLoS ONE, 2017)
